PubChem BioAssay (NCI)
Where “and” joins values, the source holds several entries; their conditions need not be identical. Equal values may be shown once. About 83,000 compounds went through this panel and 20% of them were active in at least one assay; those are over-represented in the sample as a whole.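 Results are percent growth after 48 hours of single-concentration exposure. 100 means growth as in untreated cells, lower positive values show inhibition; negative values down to -100 show cell death.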 Calls of active or inactive are those of the source. The calls were made as follows: active = growth percent below 10; inactive = the rest.

tested on: MDA-MB-468 breast; test: NCI-60 one-dose screen, 48 h (100 = growth as untreated, 0 = no growth, -100 = all killed); details: 10 µM unless noted

| SMILES | growth |
| --- | --- |
| C(=N\Nc1ccccn1)/c1ccccn1 | -38.7% (active) |
| O=S1(=O)NCCCN1CCNc1nccc(-c2c(-c3cccc(O)c3)nc3sccn23)n1 | 78.8% (inactive) |
| CN(C)c1ccc2nc3ccc(N)cc3[n+](-c3ccccc3)c2c1 | -28.6% (active) and 20.2% (inactive) |
| CN(C)CCCn1c2c(c3cnccc3c1=O)C(=O)c1ccccc1-2 | -1.59% (active) |
| Nc1ccc(S(=O)(=O)Nc2ccnn2-c2ccccc2)cc1 | 107% (inactive) |
| CCOC(=O)C(Cc1ccccc1)(C(=O)OCC)C(Br)C(=O)c1ccccc1 (stereo unspecified) | -9.41% (active) |
| CC(C)N(C(=S)SSC(=S)N(C(C)C)C(C)C)C(C)C | 110% (inactive) |
| Fc1ccc2[nH]cc(-c3nc(-c4ccsc4)cs3)c2c1 | 69.6% (inactive) |
| C#CCOC(=O)[C@@H]1CCCN1CC#C | 75.4% (inactive) |
| CCCN1C(=O)/C(=c2\sc3n(c2=O)C2C(NN=3)N(CC)C(=O)N2CC)c2ccccc21 (stereo unspecified) | 4.78% (active) |
| O=c1[nH]c(-c2ccccc2)nc2sc3cc(O)ccc3c12 | 93.7% (inactive) |
| COc1ccc(/C=C2\CN(Cc3cn(CCCNc4ccnc5cc(Cl)ccc45)nn3)C/C(=C\c3ccc(OC)cc3)C2=O)cc1 | 57.5% (inactive) |
| COc1cc(-c2nn(C(C)(C)C)cc2-c2ccnc(NCCCNS(=O)(=O)c3cccc(F)c3)n2)ccc1Cl | 77.8% (inactive) |
| COc1cc(-c2cc(-c3ccc(Nc4nc(Nc5ccccc5)nc(Nc5ccc(Cl)cc5)n4)cc3)nc(N)n2)cc(OC)c1OC | 90.7% (inactive) |
| Cc1cccc(NC(=O)CCc2ccc(N3C(N)=NC(N)=NC3(C)C)cc2)c1 | 39.9% (inactive) |
| O=C(CC(C(=O)c1ccccc1)N1CCOCC1)c1ccccc1 (stereo unspecified) | 101% (inactive) |
| Nc1ccc(C(OC(=O)c2cc3ccccc3c(Cc3c(O)c(C(=O)OC(c4ccc(N)cc4)(c4ccc(N)cc4)c4ccc(N)cc4)cc4ccccc34)c2O)(c2ccc(N)cc2)c2ccc(N)cc2)cc1 | -23% (active) |
| CN(C)CC1CCCCCC(CN(C)C)C1=O (stereo unspecified) | 15.3% (inactive) |
| CN1CCN(CCCCCN=c2cc3c(=O)n(CCCCCN4CCN(C)CC4)c(=O)c4c(NCCCCCN5CCN(C)CC5)cc5c(O)n(CCCCCN6CCN(C)CC6)c(=O)c2c5c4-3)CC1 | -50.8% (active) |
| CCN(CC)CCCCNc1ccc(NCCCCN(CC)CC)c2c1C(=O)c1ccccc1C2=O | 106% (inactive) |
| C(=N\Nc1ncnc2sc3c(c12)CCNC3)/c1cccc2ccccc12 | 72.1% (inactive) |
| COc1cc2c(cc1OC)-c1cc(OC)c(OC)cc1C(CN(C)C)C2 (stereo unspecified) | 66.4% [100 µM] (inactive) |
| CC(C)(C(=O)c1cccnc1)c1cccnc1 | 96.4% (inactive) and 96.1% (inactive) |
| O=C(O)c1cc(C(F)(F)F)cc(C(F)(F)F)c1 | 109% (inactive) |
| CCCCCCOC(=O)CC1=C(C)/C(=C/c2[nH]c(-c3ccc[nH]3)cc2OC)N=C1C | -59.7% (active) |
| O=C(N/N=C/c1ccc([N+](=O)[O-])cc1)c1ccc2nc(-c3ccc(Cl)cc3)[nH]c2c1 | -38.9% (active) |
